Compounds with a hit are over-represented: about 9.3% of the library has one in this group of screens.
Rab9 promoter act: activators of Rab9 promoter; Huh7 Rab9 promoter-luciferase reporter, luminescence, 24 h; Potency, µM (highest dose often 9.22 µM), actives largely listed as activators; actives 2.8% (n = 320,000); AID 485297; also: nearly all actives have a fitted effect of over 60% in size
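Promoter activation is measured as luciferase luminescence in Huh7 cells stably transfected with a Rab9 promoter–luciferase construct, following 24 h compound exposure at 37 °C and 10 min reagent incubation at ambient temperature.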
SMN2 splice up: enhancers of SMN2 splice variant expression. HEK293 SMN2-luciferase splicing reporter, luminescence, 30-36 h. Potency, µM (series often up to 46.1 µM), most hits filed as activators. actives 2.8% (n = 210,000); also: nearly all actives have a fitted effect of over 55% in size
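HEK293 cells carry an SMN2 minigene-luciferase reporter in which exon 7 inclusion puts luciferase in frame. Cells were seeded at 2000 cells/well, attached for 10-12 hours, then exposed to compounds for 30-36 hours at 37C before ONE-Glo luminescence.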
ELG1 DNA repair: ELG1-dependent DNA repair inhibition. Potency, µM (doses to about 46.1 µM), actives largely listed as inhibitors. HEK293T ELG1-luciferase reporter, luminescence, 16 h; DNA damage induced by 5-fluorouridine. actives 2.3% (n = 330,000); also: nearly all actives have a fitted effect of over 55% in size
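Cells (2,000 per well) received 5-fluorouridine plus test compound or DMSO and were incubated 16 hr at 37 °C, 5% CO2. Luciferase activity was read by luminescence 30 min after ONE-Glo addition; signal suppression marked inhibition of damage-induced ELG1 function.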
FLuc modulator: counter-screen for miR-21 project: firefly luciferase inhibitors or activators | AID 588342 | P08659 | Potency, µM (top dose mostly 57.5 µM), usual class: inhibitors | purified FLuc, Km substrates, luminescence inhibition | actives 6.9% (n = 360,000); also: nearly all actives have a fitted effect of over 55% in size
Target sequence (P08659 whole entry, looked up): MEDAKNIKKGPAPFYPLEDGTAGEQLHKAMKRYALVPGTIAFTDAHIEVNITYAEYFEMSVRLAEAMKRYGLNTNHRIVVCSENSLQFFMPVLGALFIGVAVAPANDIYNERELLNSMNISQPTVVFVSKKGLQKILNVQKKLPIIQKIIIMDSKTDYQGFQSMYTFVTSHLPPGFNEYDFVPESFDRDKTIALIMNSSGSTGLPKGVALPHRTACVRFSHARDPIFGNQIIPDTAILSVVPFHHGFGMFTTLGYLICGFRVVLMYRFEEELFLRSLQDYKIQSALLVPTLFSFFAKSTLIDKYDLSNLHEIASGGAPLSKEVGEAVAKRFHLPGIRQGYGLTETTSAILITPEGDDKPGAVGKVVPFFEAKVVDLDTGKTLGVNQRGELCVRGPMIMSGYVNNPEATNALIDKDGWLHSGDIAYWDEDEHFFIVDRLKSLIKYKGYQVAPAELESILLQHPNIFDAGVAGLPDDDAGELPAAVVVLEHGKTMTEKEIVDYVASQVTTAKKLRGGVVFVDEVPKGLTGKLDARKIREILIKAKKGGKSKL
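Purified P. pyralis luciferase (10nM final) with 10uM D-luciferin and 10uM ATP (Km levels) in 50mM Tris acetate pH 7.5, 10mM Mg acetate, 0.01% Tween-20, 0.05% BSA; qHTS 6-point titration, ~60 µM downward; luminescence read.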
ELG1 genotoxic: inducers of genotoxicity in HEK293T ELG1-luciferase cells; Potency, µM (top dose mostly 46 µM), most hits filed as activators; AID 504466; actives 1.3% (n = 330,000); HEK293T ELG1-luciferase reporter, luminescence, 16 h; also: nearly all actives have a fitted effect of over 60% in size
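Step 1: seed 2,000 HEK293T ELG1-luciferase cells per well. Step 2: add compound or DMSO, incubate 16 hr at 37 °C. Step 3: ONE-Glo, 30 min at room temperature, read luminescence.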
NPC1 promoter act: activators of NPC1 promoter; Potency, µM (series often up to 9.22 µM), usual class: activators; actives 2.4% (n = 320,000); AID 485313; Huh7 NPC1 promoter luciferase reporter, 24 h; also: nearly all actives have a fitted effect of over 60% in size
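Luminescence read-out of NPC1 promoter-driven luciferase in stably transfected Huh7 cells; compounds delivered in DMSO and left 24 h at 37C, 5% CO2, qHTS titration format.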
A number is an active result; . = inactive; ? = inconclusive; / = not tested or not shown; [ ] = remark or other dose. Calls follow the shape of the dose curve; as a rule, active = well fitted curve in the direction sought with a large enough effect; inconclusive = small, poorly fitted or top-dose-only effect, or another doubt; inactive = no such curve, though single readings can be large; an effect the other way counts as inactive or inconclusive.

SMILES	Rab9 promoter act	SMN2 splice up	ELG1 DNA repair	FLuc modulator	ELG1 genotoxic	NPC1 promoter act
Cc1cc(C)n2nc(SCc3nnc(-c4ccc(F)cc4)o3)nc2n1	.	.	.	.	.	.
Brc1ccc(Sc2cnc3ccccc3n2)cc1	/	.	/	?	/	/
Cc1nn(-c2ccccc2)c(Cl)c1/C=N/NC(=O)c1ccc(NS(=O)(=O)c2cccs2)cc1	?	12.6µM	?	0.849µM	?	?
CCCn1cc(NC(=O)c2cc(-c3ccccc3)on2)cn1	?	.	?	13µM	23µM	.
Cc1cccc(OCC(=O)NCC(=O)N/N=C/c2cc(Br)ccc2OCc2ccccc2)c1	.	.	26µM	.	.	.
COc1ccc(C(=O)N/N=C2\SCC(=O)N2Cc2ccc3c(c2)OCO3)c(OC)c1	.	.	.	.	?	.
COc1ccccc1N1CCN(C(=O)c2cc3c(s2)-c2ccccc2OC3)CC1	.	.	21µM	.	.	.
COc1ccc(-c2ccnc(-c3ccc(O)cc3)n2)cc1	.	.	?	?	?	.
Nc1cccn2c(-c3ccc(Cl)cc3)cnc12	3.5µM	11µM	?	2.7µM	?	?
Cc1ccc(S(=O)(=O)c2cn(C)c3cc(N4CCOCC4)c(F)cc3c2=O)c(C)c1	/	/	/	.	/	/
O=C(COC(=O)c1ccccc1Cl)NCCC1=CCCCC1	.	.	?	17µM	.	.
COCCNC(=O)c1ccc(-n2c(-c3ccccc3)cc3c2CCC(C)C3)cc1 (centres undefined)	/	/	/	.	/	/
Cc1cccc(NC(=O)Nc2c(C)[nH]c(=O)[nH]c2=O)c1C	.	/	.	.	.	.
CCOc1ccc(CCNC(=O)Cn2c(=O)c3cccn3c3ccc(F)cc32)cc1OCC	/	/	/	.	/	/
COc1ccc(C(=O)Nc2ccc3nc(SCc4ccc(C)cc4)sc3c2)cc1	/	/	/	.	/	/
COc1ccc(Cl)cc1NC(=S)NNC(=O)c1cccnc1	.	/	.	?	.	.
COc1cc(C(=O)N[C@H](C(=O)NC2CCCc3ccccc32)C(C)C)cc(OC)c1OC (some centres undefined)	/	/	21µM	/	.	/
O=C(Nc1ccc(F)cc1)Nc1ccc2c(c1)CCC2	2.2µM	/	?	?	?	2.5µM
Cc1cccn2cc(COc3ccc(-c4ccccc4)cc3)nc12	?	/	?	9.5µM	?	?
CC1CCN(CCCNC(=O)c2cc3c(=O)n(C)c4ccccc4c3n2C)CC1	.	.	?	.	?	.
Cc1ccc(NC(=O)c2oc3ccc(S(=O)(=O)N4CCC5(CC4)OCCO5)cc3c2C)cc1C	.	.	6.5µM	?	.	.
COc1ccc(-c2nc(-c3ccc(Br)cc3)no2)c(OC)c1	/	7.1µM	/	1.2µM	/	/
O=C(c1ccc(Cl)c(S(=O)(=O)N2CCCCCC2)c1)N1CCN(c2ccccn2)CC1	.	.	20.6µM	.	.	.
Cc1nc2nc(-c3ccccc3)[nH]n2c(=O)c1C	?	?	?	?	?	.
COc1ccc(C(=O)OCC(=O)c2c(N)n(C)c(=O)n(C)c2=O)c(OC)c1OC	/	/	.	/	.	/
SMILES	Rab9 promoter act	SMN2 splice up	ELG1 DNA repair	FLuc modulator	ELG1 genotoxic	NPC1 promoter act
N#Cc1c(NC(=O)CCCC(=O)O)sc2c1CCCCC2	?	1.26µM	?	2.13µM	?	?
O=C(COc1ccc(Cl)cc1Br)NC(=O)NC1CCCC1	3.2µM	/	?	6µM	?	3.5µM
O=C(Nc1ccc(N2CCN(C(=O)c3ccccc3)CC2)c(Cl)c1)c1ccco1	.	.	11.6µM	.	.	.
COC(=O)CCCNC(=O)c1ccc2nc(Cc3ccc(OC)cc3)oc2c1	.	/	.	.	.	.
COc1ccc(-c2cc(C(=O)O)c(C)o2)cc1OC	0.316µM	0.631µM	?	1.69µM	?	?
COc1cccc(C=Nc2ccccc2C#N)c1O	.	?	.	2.69µM	.	.
COc1cccc(Cn2cc(S(=O)(=O)c3ccc(C)cc3)c(=O)c3cc4c(cc32)OCO4)c1	/	.	/	.	/	/
Cc1ccc(NC(=O)c2cc(-c3ccc4c(c3)OCO4)on2)cc1	.	.	?	.	.	.
O=C(Nc1ccc(F)cc1)c1ccccc1	?	.	?	23.9µM	?	?
OCCCNc1cc(-c2ccnc(Nc3cccc(Cl)c3)n2)ccn1	.	/	0.58µM	?	.	.
Cc1cc(=O)[nH]c(N/N=C/c2ccc(C)o2)n1	.	.	.	.	.	.
O=C(CN(Cc1ccccc1)C(=O)CNS(=O)(=O)c1ccc(F)cc1)NCC1CCCO1 (centres undefined)	.	/	.	.	.	.
CCOC(=O)Cn1nnnc1CN(Cc1ccc(OC)cc1)Cc1cc2cc(CC)ccc2[nH]c1=O	.	.	?	.	.	.
CC(C)OC(=O)[C@@H]1C=C[C@H](C)[C@@H](CCCCOCc2ccccc2)O1	/	.	/	/	/	/
O=C(Nc1nc(-c2ccc3c(c2)Cc2ccccc2-3)cs1)c1ccccc1	.	.	.	.	.	.
CCOC(=O)C1=C(C)NC(=S)NC1c1ccc(OC(=O)c2ccco2)cc1 (centres undefined)	.	.	.	.	.	.
CN(C)c1ccc(/C=N/NC(=O)c2cnc3ccccc3c2)cc1	.	/	.	?	.	.
O=c1[nH]cccc1-c1nc2cc(Cl)ccc2n1Cc1ccccc1	.	/	.	.	.	.
N#C/C(=C/c1ccc(N2CCCCC2)o1)c1cccc(F)c1	.	.	?	2.1µM	3.7µM	.
COc1ccc(C(=O)Nc2cccc(OC)c2)cc1	1.3µM	2.8µM	?	6.7µM	2.3µM	2µM
CC(C)(C)NC(=O)CSc1nc2cccnc2n1C1CCCCC1	.	/	.	.	.	.
COc1ccccc1NC(=O)COC(=O)C1CCCC1	/	/	.	/	.	/
Fc1ccc(N2CCN(c3cnc4ccccc4n3)CC2)cc1	3.5µM	/	?	11µM	?	2.8µM
NC(=O)c1nsc(C(=O)N(c2cccc(O)c2)C(C(=O)NC2CCCC2)c2ccc(Cl)cc2)c1N (centres undefined)	.	/	.	.	.	.
O=C(NC(=S)Nc1cccc(Cl)c1N1CCCCC1)c1ccco1	.	.	?	.	.	.
SMILES	Rab9 promoter act	SMN2 splice up	ELG1 DNA repair	FLuc modulator	ELG1 genotoxic	NPC1 promoter act
CCOc1cc(/C=C2\C(=O)N(CCc3ccc(OC)c(OC)c3)C(C)=C2C(=O)OC)ccc1O	.	.	1.6µM	.	.	.
COc1ccc(-c2cc(C(=O)OCC(=O)NC3CC3)c3ccccc3n2)cc1	.	/	.	3.79µM	.	.
CN1CCN(c2nc(-c3ccc(Cl)s3)cs2)CC1	?	.	?	17µM	.	.
O=C1CCc2cc(NS(=O)(=O)c3ccc(Cl)cc3)cc3c2N1CC3	.	/	?	.	?	.
CCCN1CCC(=O)N([C@H](CSc2ccc(C)cc2)CC(C)C)CC1	?	/	?	11µM	?	4µM
CCc1nnc(NC(=O)c2ccc(Br)o2)s1	?	/	?	?	.	.
c1ccc(CCCc2nc(-c3ccccn3)no2)cc1	2.2µM	20µM	?	17µM	?	2.8µM
O=C(CC1C(=O)NCCN1Cc1cccc(Oc2ccccc2)c1)NCCc1cscn1 (centres undefined)	.	.	.	.	.	.
COc1ccc(Cn2nnnc2CN(Cc2cc3ccc(C)cc3[nH]c2=O)C2CCCC2)cc1	.	.	12.6µM	.	.	.

Screening data from PubChem BioAssay.
